From PubChem
VP16 counter = VP16 counterscreen qHTS for inhibitors of ROR gamma transcriptional activity. Potency, µM (series often up to 53.6 µM), actives largely listed as inhibitors. Drosophila S2 Gal4-VP16 UAS-luciferase, luminescence, 20 h. hit rate 3.5% among 310,000. AID 2546, 2010;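 further: Gal4-VP16 expression switched on by copper sulfate through the metallothionein promoter; nearly all actives have a fitted effect of over 50% in size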
S2 tox = Viability Counterscreen for Primary qHTS for Inhibitors of ATXN expression. S2 cells (HEK-293 line with an ATXN2-luciferase reporter) viability, CellTiter-Fluor protease fluorescence, 24 h. Potency, µM (doses to about 56.7 µM), hits mostly cytotoxic. hit rate 0.49% among 400,000. AID 651635, 2014; further: nearly all actives have a fitted effect of over 40% in size
TGFb inhibitor = qHTS for Inhibitors of TGF-b. HepG2 CAGA-GFP TGF-b/SMAD3 reporter, GFP fluorescence, 18 h; TGF-beta stimulated, 500 pg/mL final. Potency, µM (titrated, usually from 46.1 µM), most hits filed as inhibitors. hit rate 1.2% among 410,000; further: nearly all actives have a fitted effect of over 65% in size
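First, reporter cells (HEPG2 CAGA-GFP) rested 2 h at 37 degrees C. Next, compounds were pinned in and TGF-beta added to 500 pg/mL final. After 18 h, GFP was imaged per cell and summed per well.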
HepG2 viability = qHTS for Inhibitors of TGF-b: Cytotox Counterscreen; HepG2 CAGA-GFP viability, ATP luminescence, 18 h; Potency, µM (doses to about 46.1 µM), hits mostly cytotoxic; hit rate 0.76% among 410,000
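HepG2 CAGA-GFP cells (1000/well, DMEM with 1% FBS) received compound, then TGF-beta at 500 pg/mL final, and were incubated 18 hours at 37 degrees C. Viability was read by CellTiter-Glo luminescence. Media-only wells were set as complete cell-killing and DMSO as no toxicity.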
ATXN2 expr inh = Primary qHTS for Inhibitors of ATXN expression | AID 1745845, 2022 | Potency, µM (titrated, usually from 57 µM), actives largely listed as inhibitors | HEK-293 ATXN2-luciferase reporter, luminescence, 24 h | hit rate 0.72% among 360,000; further: nearly all actives have a fitted effect of over 55% in size
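ATXN2-luciferase reporter cells (luciferase flanked by upstream and downstream ATXN2 gene portions) were treated 24 h at 37 °C with compounds at up to 57 uM. SteadyGlo luminescence gave expression; GF-AFC fluorescence gave viability.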
RORg inh = qHTS for inhibitors of ROR gamma transcriptional activity. Nuclear receptor ROR-gamma (Mus musculus), P51450. Drosophila S2 Gal4-RORgamma UAS-luciferase reporter, 20 h. Potency, µM (series often up to 53.6 µM), most hits filed as inhibitors. hit rate 5.4% among 310,000; further: nearly all actives have a fitted effect of over 60% in size
Target sequence (P51450 whole entry, looked up, the tested form may be a part): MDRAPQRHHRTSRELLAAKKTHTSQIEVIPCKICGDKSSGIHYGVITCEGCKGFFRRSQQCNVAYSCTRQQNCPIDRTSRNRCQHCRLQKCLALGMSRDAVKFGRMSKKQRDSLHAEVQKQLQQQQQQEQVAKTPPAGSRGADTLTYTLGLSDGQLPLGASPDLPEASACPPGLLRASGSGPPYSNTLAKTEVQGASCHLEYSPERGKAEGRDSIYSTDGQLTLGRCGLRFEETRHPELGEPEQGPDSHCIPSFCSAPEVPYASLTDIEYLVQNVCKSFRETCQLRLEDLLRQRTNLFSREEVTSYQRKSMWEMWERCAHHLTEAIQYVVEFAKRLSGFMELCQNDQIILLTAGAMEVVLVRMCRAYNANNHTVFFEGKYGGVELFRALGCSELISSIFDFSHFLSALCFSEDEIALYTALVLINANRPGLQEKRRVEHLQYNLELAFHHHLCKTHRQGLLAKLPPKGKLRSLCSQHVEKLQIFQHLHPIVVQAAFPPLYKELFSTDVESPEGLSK
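ROR gamma transcriptional activity was tracked as Gal4-UAS luciferase output in stably transfected Drosophila Schneider cells, with compound added 1 hr before 700 uM copper sulfate induction and a 20 hr ambient-temperature incubation.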
Hits are given with their value; n = inactive; u = inconclusive; x = no result given; ! = a repeat was not active; [ ] = another dose, or the depositor's remark. Only some compounds are listed: those with a hit (about 6.1% of all), similar ones and a draw of the others. The call rests on the fitted dose curve; in most records, active means well fitted curve in the direction sought with a large enough effect; inconclusive means small, poorly fitted or top-dose-only effect, or another doubt; inactive means no such curve, though single readings can be large; an effect the other way counts as inactive or inconclusive.

SMILES	VP16 counter	S2 tox	TGFb inhibitor	HepG2 viability	ATXN2 expr inh	RORg inh
Cc1ccc2oc(=O)c3c4cc(O)c(O)cc4oc3c2c1	n	x	x	x	x	u
COc1ccccc1NC(=S)N(CCc1ccc(OC)c(OC)c1)Cc1ccccn1	n[10 µM]	n	n	n	n	11µM
CC(=O)OCC(NC(=O)C(Cc1ccccc1)NC(=O)OC(C)(C)C)C1OC(n2cc(C)c(=O)[nH]c2=O)C(OC(C)=O)C1OC(C)=O (stereo not given)	n	x	n	n	x	n
CCC(C)[C@H]1O[C@]2(C=C[C@@H]1C)C[C@@H]1C[C@@H](C/C=C(\C)[C@@H](O[C@H]3C[C@H](OC)[C@@H](O[C@H]4C[C@H](OC)[C@H](NC(C)=O)[C@H](C)O4)[C@H](C)O3)[C@@H](C)/C=C/C=C3\CO[C@@H]4[C@H](O)C(C)=C[C@@H](C(=O)O1)[C@]34O)O2 (stereo not given in full)	x	3.2µM!	x	x	x	x
CNc1ccc(C=O)cc1Cl	x	x	n	n	x	x
O=C(COc1ccc(Cl)cc1)Nc1ccc(-c2nc3ccccc3s2)c(O)c1	x	n	n	n	n	x
O=C(NNc1ncc(C(F)(F)F)cc1Cl)c1ccc(Cl)c(Cl)c1	u	n	n	n	n	11µM
CC(C)NC(=O)C1=CC(c2ccc3c(c2)OCO3)=NS(=O)(=O)N1C	x	n	n	n	n	x
Cc1ccc(C)c(NC(=O)CCN2C(=O)c3ccccc3Sc3ncccc32)c1	x	x	n	n	x	x
O=C1CNC(=S)N1Cc1ccccc1	n	n	n	n	n	n
CC(=O)Nc1cccc(-c2cnc(N)c(C(=O)c3cccnc3)n2)c1	x	u	10µM	n	u	x
O=C1CCCc2c1sc1nc3n(c(=O)c21)CCCCC3	n	u	n	n	n	u
COc1ccccc1NCC(=O)N/N=C/C=C/c1ccccc1	u	u	n	n	x	u
Cc1cc(C)c(NS(=O)(=O)c2cccc3cccnc23)c(C)c1	n	n	n	n	n[11.3 µM]	n
COCCNC(=S)N/N=C(\C)c1ccccc1OC	6.3µM	n	n	n	n	2.5µM
C=CCc1ccccc1OCCSc1nc(-c2ccccc2F)nc2cc(=O)[nH]n12	x	n	18µM	n	n	x
C=CCn1c(SCC(=O)Nc2ccccc2C)nc2sc(C)c(C)c2c1=O	20µM	n	n	n	n	35µM
COc1ccc2ccccc2c1-c1sc(Nc2ccccc2)n[n+]1-c1ccc(F)cc1	n	28µM	u	11µM	28µM	n
CC(=O)Cn1nnc2sc3c(c2c1=O)CCC(C(C)(C)C)C3 (stereo not given)	u	n	n	n	n	n
COC(=O)C1=C[C@@H](C(=O)OC)C2C3=C(C(=O)[C@@]2(C)NC(=O)c2ccccc2)[C@H](C)n2c(=O)n(C)c(=O)n2[C@@H]3C1 (stereo not given in full)	n	x	n	n	x	n
COc1ccc(-c2sc(Nc3ccccc3)n[n+]2-c2ccc(F)cc2)cc1Br	n	u	n	n	n	n
COc1cc(/C=C2\C(=N)N3N=C(S(C)(=O)=O)SC3=NC2=O)ccc1OCCOc1ccccc1C	n	x	n	n	n	n
S=c1[nH]c2ccccc2o1	n[10 µM]	n	n	n	x	28.2µM
C[C@@H]1CC[C@]2(C(=O)O)CC[C@]3(C)C(=CCC4[C@]56CC[C@@](O)(OC5)C(C)(C)C6CC[C@]43C)C2[C@H]1C (stereo not given in full)	x	25µM	u	n	u	x
O=C(N/N=C/c1cn(CC(=O)N2CCOCC2)c2ccccc12)c1cccnc1	n	n	n	n	n	n
SMILES	VP16 counter	S2 tox	TGFb inhibitor	HepG2 viability	ATXN2 expr inh	RORg inh
O=C(NCc1ccccc1)c1ccc(CS(=O)(=O)c2c(Cl)cccc2Cl)o1	x	n	n	n	n	x
O=C(CNc1ccc(Br)cc1)NNC1=NCCC1	7.1µM	u	n	n	n	5.6µM
COc1cc(NCc2ccccc2O)c2ncccc2c1	n	n	n	n	n	n
CC[C@H](C)[C@H](NC(=O)[C@H](C)NC(=O)[C@@H](N)C(C)C)C(=O)N[C@H](C(=O)N[C@H](C(=O)N[C@@H](CC(C)C)C(=O)N[C@H](C(=O)N[C@@H](CCCCN)C(=O)O)C(C)C)C(C)C)[C@@H](C)O	n	x	x	x	x	n
COc1ccc(-n2c(-c3ccc(C(C)(C)C)cc3)n[nH]c2=S)c(OC)c1	x	n	n	n	x	x
CC(=O)c1cccc(NC(=O)c2cnn(-c3ccccc3)c2C)c1	2.24µM	n	n	n	n	3.55µM
O=C(Cc1ccccc1)Nc1nc2ccccc2[nH]1	16µM	n	n	n	n	13µM
CN(C)/C=C(\C(=O)c1cccc(Cl)c1)c1nnnn1-c1ccccc1	u	n	n	n	n	14µM
Cc1ccc(S(=O)(=O)c2nnn3c2nc(NC2CCCCC2)c2sccc23)cc1C	x	x	x	n	x	x
Cc1ccc(CNC(=O)COc2ccc(C)nc2[N+](=O)[O-])cc1	n	n	n	n	n	n
O=C(NCCCCc1ccccc1)NC[C@@H]1CC[C@@H](Cc2ccc(-c3ccccc3)cc2)O1	x	n	u	n	n	x
COc1ccc(C(=O)Nc2ccc(O)c3c(=O)cc(-c4cccc(Cl)c4)oc23)cc1	n	4.5µM	n	n	n	n
COc1ccccc1CNc1ncnc2ccc(-c3ccccc3OC)cc12	22µM	x	x	x	x	u
COCCNC(=S)N/N=C(\C)c1ccccc1F	20µM	n	n	n	n	3.5µM
CN(C(=O)CSc1nc2ccccc2n1CC(=O)N(C)C1CCCCC1)c1ccccc1	x	u	n	n	n	x
CC#CC(C)C(OCOC)C(CC(C)Cc1cc(Br)cc(OCc2ccccc2)c1OC)OC (stereo not given)	n[10 µM]	x	x	x	x	n[10 µM]
Cc1nn(C)cc1/C=N/NC(=S)Nc1ccc(Cl)cc1Cl	2.8µM	n	n	n	n	0.56µM
CCc1ccc(-c2nn(CC(=O)NCc3ccccc3)c3c2cnc2ccc(F)cc23)cc1	x	n	u	n	n	x
CCn1c(SCC(=O)NNC(=S)Nc2ccccc2)nnc1-c1ccc(Cl)cc1	1.26µM	n	n	n	n	3.98µM
S=c1[nH]nc(-c2cccnc2)n1-c1ccc2c(c1)OCCO2	n	n	n	n	n	u
O=C(CSc1ncccc1C(=O)O)c1ccc2ccccc2c1	2.2µM	n	n	n	n	11µM
CN(C)c1ccc(/C=C/c2nc3ccccc3c(=O)[nH]2)cc1	u	x	n	n	x	2µM
Cc1c(Cl)cccc1NC(=O)Cc1cccs1	n	n	n	n	n	n
CCOc1cc(NC(=S)Nc2ccccc2OC)c(OCC)cc1NC(=O)c1ccccc1C	2.2µM	n	n	n	n	1.8µM
O=C1c2cccc3cccc(c23)C(=O)N1CCN1CCN(CC(O)COc2ccc3ccccc3c2)CC1 (stereo not given)	11.2µM	u	n	n	u	u
COc1ccc(-c2nc(C)c(CCNC(=O)C(=O)Nc3ccccc3OC)s2)cc1	x	n	n	n	n	x
